HT1080 IDH1KD tx: toxicity to HT-1080 IDH1 knockdown cells (counter line) | HT-1080 IDH1 knockdown viability, ATP luminescence, 48 h | Potency, µM (series often up to 46.1 µM), inactives show at the top dose activity, negative = toxicity, hits mostly cytotoxic | 360,000 tested, 2% active;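 note: potency is the fitted concentration of half-maximal effect; 0% = DMSO wells and -100% = cell-free medium wells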
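Assay cells: HT-1080 with IDH1 knockdown, 750 per well, RPMI/5% FBS. Exposure: 48 h at 37 °C following 2 h pre-incubation. Read: CellTiter-Glo luminescence; fitted concentration-response, curve class assigned.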
DT40 TDP1 no CPT: qHTS for Inhibitors of human tyrosyl-DNA phosphodiesterase 1 (TDP1): qHTS in cells in absence of CPT. AID 686978, 2013. 420,000 tested, 15% active. Potency, µM (doses to about 46.2 µM), inactives show top-dose activity change, negative = growth inhibition, most hits filed as inhibitors. DT40 Tdp1-/- hTDP1 cells, no CPT, ATP luminescence, 48 h; note: potency is the fitted concentration of half-maximal effect; nearly all actives have a fitted effect of over 55% in size
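Growth kinetics read by CellTiter-Glo luminescence after ≥48 hr at 37 °C. Cells: DT40 Tdp1-/- stably carrying human TDP1, 400 per well, compound exposure in the absence of CPT (DMSO vehicle).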
TDP1 cell CPT: growth inhibition of DT40 Tdp1-/-;hTDP1 cells with camptothecin (screen for TDP1 inhibitors); 420,000 tested, 12% active; chicken DT40 Tdp1-/-;hTDP1 cells + 20 nM CPT, ATP luminescence, 48 h; Potency, µM (titrated, usually from 46.2 µM), inactives show at the highest dose activity change, negative = growth inhibition, most hits filed as inhibitors; AID 686979; note: potency is the fitted concentration of half-maximal effect; nearly all actives have a fitted effect of over 55% in size
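Chicken DT40 Tdp1-/- cells complemented with human TDP1, 400 cells/well, exposed to compounds plus 20 nM camptothecin for at least 48 h at 37 C; viability read as ATP content by CellTiter-Glo luminescence.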
IL-1B inflam inh: inhibitors of inflammasome signaling (IL-1 beta secretion); 360,000 tested, 4.7% active; activity change, % at 57.5 µM; THP-1 LPS/ATP IL-1B secretion, AlphaLISA, 16 h; stronger effect = lower value; AID 743279; in the data active = activity change below about -50%; inconclusive = mostly about -30% to -49%
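THP-1 cells pretreated 1 hr with compounds (up to 57.5 uM final), then stimulated with LPS (250 ng/mL final) plus ATP (1.25 mM final); secreted IL-1B measured by AlphaLISA after 16 hr, decreased signal indicating inhibition.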
HT1080NT lethal: kills 2HG-producing HT-1080-NT fibrosarcoma cells | HT-1080-NT fibrosarcoma viability, CellTiter-Glo ATP luminescence, 48 h | Potency, µM (series often up to 46.1 µM), for inactives: at the top dose activity, negative = less viability, most hits filed as cytotoxic | 360,000 tested, 1.6% active | AID 686970;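 note: NT is the 2HG producing partner of a matched IDH1 knockdown line; potency is the fitted concentration of half-maximal effect; 0% = DMSO-treated cells and -100% = media-only wells without cells; nearly all actives have a fitted effect of over 55% in size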
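Fibrosarcoma NT cells, 750 per well in 5% FBS RPMI, were exposed to compound for 48 hours. Viability: CellTiter-Glo luminescence.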
* marks the source's active call; other numbers are inactive results; ? = inconclusive; . = no result given. Shown are actives, neighbours in structure and some others; about 19% of the full set was active somewhere. Unless noted, calls come from the whole dose curve; as a rule, active = well fitted curve in the direction sought with a large enough effect; inconclusive = small, poorly fitted or top-dose-only effect, or another doubt; inactive = no such curve, though single readings can be large; an effect the other way counts as inactive or inconclusive. Unless noted, % is set by controls: 0 for no effect and ±100 for the full control effect.

SMILES	HT1080 IDH1KD tx	DT40 TDP1 no CPT	TDP1 cell CPT	IL-1B inflam inh	HT1080NT lethal
COc1ccc2c(c1)CCc1c-2n[nH]c1C(=O)NCCC(C)C	?	?	?	-60.3*	3.6%
COc1ccc(NS(=O)(=O)c2cccc(C(=O)NNC(=O)c3cc(C)oc3C)c2)cc1	1.1%	?	-22.9%	-9.5	7.8%
O=C(c1ccc(Br)cc1)c1cc([N+](=O)[O-])ccc1N1CCOCC1	5.8µM*	1.46µM*	0.82µM*	39.1	5.17µM*
CC(OC(=O)c1cccs1)C(=O)NC1CC1 (configuration not stated)	-5.8%	-5.2%	5.9%	34.9	1.8%
COc1cccc(C(Nc2ccccc2)c2ccc3ccc(C)nc3c2O)c1 (configuration not stated)	7.31µM*	5.17µM*	5.8µM*	55.4	10.3µM*
COC(=O)c1cccc(NC(=S)NCc2ccc(Cl)cc2)c1	-2.4%	?	?	17.2	-6.4%
CCc1cccc(N2C(=O)CS(=O)(=O)C23C(=O)N(Cc2ccccc2)c2ccc(C)cc23)c1 (configuration not stated)	.	18.4µM*	?	.	.
CCc1ccc(-c2ccc(SCC(=O)Nc3nnc(C)s3)nn2)cc1	-12.7%	-9.1%	-17.2%	4.0	-4.8%
COC(=O)[C@]1(Cc2ccccc2)N[C@H](CN(C)C(=O)Nc2ccc(OC)cc2)[C@@H]2C(=O)N(C)C(=O)[C@@H]21	1.1%	8.8%	8.6%	4.6	-2.7%
CCC(=O)C1=C(c2ccc(Cl)cc2)N(C(=O)CC)n2c(C)nnc2S1	.	7.31µM*	8.2µM*	.	.
O=C(CCN1C(=O)/C(=C\c2ccccc2F)SC1=S)N1CCOCC1	3.3%	0.731µM*	?	-1.5	-4.4%
COc1ccc(N2CCN(S(=O)(=O)c3ccc(-c4cc(C)no4)s3)CC2)cc1	5.1%	2.8%	-23.7%	-3.5	16.7%
Cc1c(C(=O)N(C)Cc2nccs2)sc2ncnc(NCC3CCCO3)c12 (configuration not stated)	.	?	-20.3%	.	.
COC(=O)c1c(C)[nH]c(O)c1C=Nc1ccc(C(C)C)cc1	-4.4%	18.4µM*	?	-101.2*	9.2%
CC(C)C(=O)Nc1ncc(Cc2ccccc2Cl)s1	-15.0%	1.5%	20.3%	4.8	-0.8%
CCCc1nc2c(=O)n(C)c(=O)nc-2n(C)n1	2.06µM*	1.16µM*	1.64µM*	-105.6*	3.66µM*
O=C(Nc1ccc(F)c(Cl)c1)c1ccc2nc([C@@H]3O[C@H](CO)[C@H](O)[C@H](O)[C@H]3O)[nH]c2c1	13.8%	15.7%	-10.1%	3.6	?
O=C(COc1ccccc1-c1ccccc1)NNC(=O)NC1CCCCC1	-8.9%	?	-19.1%	-3.0	-22.5%
CN(C)c1ccc(C(=O)Nc2sc(Nc3ccccc3)nc2C(N)=O)cc1	.	7.31µM*	?	.	.
Cc1cccc2c1NC(=O)C21N2CCCC2C(C(=O)c2ccc3ccccc3c2)C12C(=O)Nc1ccccc12 (configuration not stated)	-3.7%	25.9µM*	?	-17.9	-10.0%
COc1ccc(N2C(=O)CCC(C(=O)N3CCN(c4ccccn4)CC3)C2c2ccc(F)cc2)cc1 (configuration not stated)	3.1%	?	-3.9%	4.5	2.2%
O=C(CCN1C(=O)/C(=C\c2ccccc2)SC1=S)NNC(=O)c1cccnc1	0.9%	?	?	16.9	-2.5%
COCCn1ccc2c(OCC(=O)NCCc3ccc(OC)c(OC)c3)cccc2c1=O	0.7%	1.2%	6.3%	-6.6	-1.3%
CCOc1ccccc1NS(=O)(=O)c1ccc(-c2cnc(C3CC3)o2)cc1	0.206µM*	0.0231µM*	0.0082µM*	65.6	0.206µM*
CCc1ccccc1Nc1nn2c(=O)c3ccc(C(=O)NCCC4=CCCCC4)cc3nc2s1	.	14.6µM*	16.4µM*	.	.
SMILES	HT1080 IDH1KD tx	DT40 TDP1 no CPT	TDP1 cell CPT	IL-1B inflam inh	HT1080NT lethal
CCN(CC)c1cc(C)c2cc(NC(=O)c3ccccc3OC)ccc2n1	?	16.4µM*	?	.	?
CC(C)C[C@@H]1CN=C(N)N1C[C@@H]1CCCN1C[C@@H](C(C)C)N1C[C@@H](Cc2ccccc2)N(CCc2ccc(Cl)c(Cl)c2)C1=N	0.1%	-13.5%	-2.6%	?	-3.6%
Cc1ccc(Cl)cc1NC(=O)CC(O)(C(F)(F)F)C(F)(F)F	?	?	18.4µM*	-82.6*	20µM*
CCOC(=O)C1CCN(c2cc(C)nc3cc(-c4cccc(F)c4)nn23)CC1	15.0%	?	?	8.7	8.1%
O=C(/C=C/c1cc2ccccc2o1)c1ccccc1O	-22.4%	?	-5.8%	-102.0*	?
N#C/C(C(=O)NCc1ccccc1)=C1/N=C(NC(=O)c2cccs2)c2ccccc21	-5.0%	10.3µM*	16.4µM*	15.1	-11.5%
COc1ccc(OC)c(NC(=O)c2ccc(OCC(=O)N3CCOCC3)c(OC)c2)c1	-0.4%	?	-29.3%	-20.5	11.9%
O=C(OC1CCOC1=O)c1cc(-c2ccc(Cl)cc2)nc2ccccc12 (configuration not stated)	1.5%	-10.8%	3.1%	4.6	0.4%
Cc1noc2ncnc(N3CCCCC3)c12	3.2%	?	-24.5%	5.7	2.1%
COc1ccc(-c2nc3cnc(N(C)C)nc3n(CCc3ccccc3)c2=O)cc1	.	6.5%	23.6%	.	.
CCOc1ccc(-c2nnc(SCC(=O)N(CC)c3cccc(C)c3)o2)cc1	.	10.3µM*	20.6µM*	.	.
CC(c1ccccc1)N1CCC(CNC(=S)Nc2cccc(Cl)c2)C1 (configuration not stated)	18.4µM*	?	?	-80.3*	18.4µM*
COCCNC(=O)C1(C)CCCN(C(=O)c2ccccc2OC(F)(F)F)C1 (configuration not stated)	5.3%	5.1%	0.6%	12.5	15.0%
COc1cccc(-c2nnc3n2N=C(c2cc(OC)ccc2OC)CS3)c1	-10.3%	14.6µM*	?	?	-1.6%
CCOC(=O)N1CCN(c2ncnc3scc(-c4ccc(Cl)cc4)c23)CC1	-9.5%	?	18.4µM*	89.6	?
O=c1c2ccccc2nnn1COc1cccc(Cl)c1	5.5%	18.4µM*	-29.4%	-18.5	10.2%
O=C(CN1CCN(c2nc(-c3ccc(Cl)cc3)cs2)CC1)NCc1ccco1	-2.3%	?	?	-8.5	-21.0%
COc1ccc(S(=O)(=O)N2CCCCC2c2cc(C(=O)NCc3cccnc3)no2)cc1 (configuration not stated)	0.5%	?	29.1µM*	7.7	17.3%
O=[N+]([O-])c1ccc(N2CCCCCC2)c([N+](=O)[O-])c1	-3.6%	-24.2%	-10.9%	-8.5	-1.6%
O=C(NCc1ccccn1)c1ccc2c(=O)n3nc(Nc4ccccc4)sc3nc2c1	?	0.4%	?	-15.1	?
COCCn1nnnc1CN(Cc1cc2cc(OC)c(OC)cc2[nH]c1=O)C1CCCC1	-11.1%	-0.3%	-7.5%	0.0	-12.2%
O=C(NC(=S)N(CCO)Cc1ccccc1)c1ccc(S(=O)(=O)N2CCCC2)cc1	?	?	?	-6.0	10.5%

Assay outcomes from PubChem BioAssay.
